# From PubChem BioAssay AID504332 (National Center for Advancing Translational Sciences (NCATS), 2011)
# Screen size: about 350,000 compounds; about 31,000 (8.9%) were called active. Where a call stands in place of a potency, no number is given. Roughly 15% stayed inconclusive and do not appear here. This excerpt belongs to a sample that is enriched for actives. A number with no mark means an inactive call. Calls come from the whole dose curve; as a rule, active = well fitted inhibition curve with a large enough effect; inconclusive = small, poorly fitted or top-dose-only effect; inactive = no such curve, though single readings can be large or run the other way.
# Target: Histone-lysine N-methyltransferase EHMT2 (Homo sapiens) (UniProt Q96KQ7)
# Experiment: qHTS Assay for Inhibitors of Histone Lysine Methyltransferase G9a; note: nearly all actives have a fitted effect of over 75% in size
# Details: G9a H3K9 monomethylation, AlphaScreen, 2 h; series mostly up to 59 µM
# Outline: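 Methyltransferase reactions run at room temperature for 2 h (20 nM enzyme, 500 nM biotin-H3K9 peptide, 20 uM SAM) after a 15 min compound preincubation; product detected by AlphaScreen beads and anti-H3K9me1 antibody.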
# Potency is the fitted concentration of half-maximal effect.
# Histone-lysine N-methyltransferase EHMT2 (Homo sapiens), sequence (Q96KQ7 913-1193 limits assumed): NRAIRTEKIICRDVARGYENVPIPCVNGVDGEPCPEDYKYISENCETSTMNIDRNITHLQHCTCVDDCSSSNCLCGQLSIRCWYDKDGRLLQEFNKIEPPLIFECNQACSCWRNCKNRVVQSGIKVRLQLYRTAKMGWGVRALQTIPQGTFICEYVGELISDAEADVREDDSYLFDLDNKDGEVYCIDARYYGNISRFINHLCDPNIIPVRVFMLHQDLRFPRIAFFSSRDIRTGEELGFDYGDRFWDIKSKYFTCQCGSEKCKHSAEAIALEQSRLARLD
SMILES,Potency,"activity, negative = inhibition"
CC(=O)N1CCCc2ccc(NS(=O)(=O)c3ccc(F)cc3F)cc21,–,-4.23% [at 12.7 µM]
Cc1cc(OCC(=O)NCC2(N(C)C)CCCCC2)cc(C)c1Cl,inactive,–
CCn1c(=O)c2cc(C(=O)NCCc3ccc(Cl)cc3)sc2c2ccccc21,inactive,–
O=C(N/N=C/c1ccc(O)c2ccccc12)c1cccnc1,inactive,–
CCCc1nn2c(=O)cc(COC(=O)c3ccc(NC(=O)C(C)Oc4ccccc4)cc3)nc2s1 (stereo unspecified),inactive,–
CCOC(=O)c1sc(NC(=O)CSc2nc(C)cc(C(F)(F)F)n2)c(C#N)c1C,11.2 µM (active),–
COc1cc(OC)cc(-c2c(-c3cccs3)c3cc(-c4ccc(OC)cc4F)ccc3n2C)c1,–,2.09% [at 0.501 µM]
Cc1ccccc1C(=O)NCc1nc(-c2ccc(Cl)cc2)no1,inactive,–
COc1ccc(C)cc1-n1nnnc1SCc1nc2ccccc2c(=O)[nH]1,inactive,–
C/C(=N\NC(=O)Cc1ccc(Cl)cc1)c1ccccn1,inactive,–
Cc1csc2nc(O)c(C(=O)NCCN3CCOCC3)c(=O)n12,inactive,–
COc1ccc(COC(=O)c2ccc(Cl)c(S(=O)(=O)N3CCOCC3)c2)cc1F,inactive,–
Cc1cc(C)nc(Nc2n[nH]c(-c3ccccc3N)n2)n1,7.94 µM (active),–
CN(C)C(CNC(=O)c1cccc(S(=O)(=O)Nc2ccc(Br)cc2)c1)c1ccco1 (stereo unspecified),50.1 µM (active),–
Cc1ccc(C(=O)N/C(=C\c2ccc(F)cc2)C(=O)NCCN2CCOCC2)cc1,inactive,–
O=C(NCCc1c[nH]c2ccccc12)C1CCN(Cc2ccc(Br)cc2)CC1,inactive,–
CC(C)c1ccc(/C=C/C(=O)NCCCN2CCOCC2)cc1,inactive,–
COC(=O)N/N=C/c1c[n+]([O-])c2ccccc2[n+]1[O-],inactive,–
COc1ccc2oc(C(=O)NCc3ccco3)c(C)c2c1,inactive,–
CCOc1ccc(C(CC(=O)O)NC(=O)Cc2ccccc2)cc1OC (stereo unspecified),inactive,–
CC(=O)N(c1ccc2oc(=O)sc2c1)S(=O)(=O)c1ccc(C)cc1,25.1 µM (active),–
COc1cc(OC)cc(C(=O)Nc2cc3nn(-c4ccccc4)nc3cc2Cl)c1,inactive,–

SMILES,Potency,"activity, negative = inhibition"
COCc1nnc(NC(=O)c2ccc3c(c2)OCO3)s1,inactive,–
O=C(Nc1cccc([N+](=O)[O-])c1)Nc1ccc(Cl)cn1,inactive,–
COc1ccc(CNC(=O)c2cc3c(-c4ccccc4F)nn(C)c3s2)c(OC)c1,inactive,–
Cc1ccc(OCCn2c(CNc3ccccc3C)nc3ccccc32)cc1,inactive,–
Brc1ccccc1C1Nc2cccc3cccc(c23)N1,44.7 µM (active),–
Cc1ccc(C)c(N2CCN(C(=O)Cn3ncn4cccc4c3=O)CC2)c1,inactive,–
CCc1cc2c(cc3c(=O)n(CC(=O)N4CCN(c5cc(Cl)ccc5C)CC4)ncn32)s1,inactive,–
Cn1c(SCC(=O)c2cccs2)nnc1-c1ccco1,50.1 µM (active),–
COc1ccc(-c2nc3nc(C)cc(C)n3c2Nc2c(C)cccc2C)cc1,inactive,–
CCOc1ccccc1CNC(=O)C1CCCN(S(=O)(=O)c2ccc3c(ccn3C)c2)C1 (stereo unspecified),inactive,–
CCCc1nc2c([nH]1)C(c1cccnc1)C(C#N)=C(N)O2 (stereo unspecified),inactive,–
O=C(NCCc1ccccc1)c1cnc2sc(N3CCCC3)nn2c1=O,inactive,–
O=S(=O)(NCCc1ccccc1)c1ccccc1,inactive,–
CCCN(CCC)S(=O)(=O)c1ccc(C(=O)Nc2sc3c(c2C(=O)OC)CCN(CC)C3)cc1,inactive,–
Cc1ccc(C)c(NC(=S)NNC(=S)Nc2ccc(C(C)C)cc2)c1,31.6 µM (active),–
Cc1cccc(NC(=O)CSc2ncc(-c3ccccc3)[nH]2)c1C,inactive,–
COc1ccc(OC)c(CCNC(=O)c2nn(C)c3c2CS(=O)(=O)c2ccccc2-3)c1,–,-15.2% [at 102 µM]
COc1ccc(S(=O)(=O)N2CCCCC2)cc1NC(=O)C1CC(=O)N(c2ccc3c(c2)OCCO3)C1 (stereo unspecified),inactive,–
CCOc1ccc(C(C)NC(=O)CN2C(=O)NC3(CCCCC3)C2=O)cc1OCC (stereo unspecified),inactive,–
Cc1cc(-c2ccc(/C=N/n3cnnc3)o2)c([N+](=O)[O-])cc1C,50.1 µM (active),–
COc1ccc(NC(=O)Cn2cc(C(=O)c3ccncc3)c(=O)c3cc(C)ccc32)cc1Cl,–,3.8% [at 12.7 µM]
O=C(NCCS(=O)(=O)c1ccc(Br)cc1)c1ccccc1Cl,inactive,–

SMILES,Potency,"activity, negative = inhibition"
O=C(c1cc(-c2ccc(O)cc2)on1)N1CCOCC1,inactive,–
CN(CC(=O)Nc1ccc(F)cc1)C(=O)c1ccc(-c2ccc(Cl)cc2)o1,79.4 µM (active),–
O=C(NCc1ccccc1Cl)C1CCC(CNc2c(N3CCCCC3)c(=O)c2=O)CC1 (stereo unspecified),inactive,–
CCOC(=O)C1CCCN(C(=O)/C=C/c2ccc(OC)cc2)C1 (stereo unspecified),–,-38% [at 102 µM]
OCCN(Cc1ccccc1)Cc1ccc(Cl)cc1,22.4 µM (active),–
CCOc1ccc(N(CC(=O)NCC2CCCO2)S(=O)(=O)c2ccc(C)cc2)cc1 (stereo unspecified),50.1 µM (active),–
COc1ccc(Nc2nc(Cl)nc(NCc3ccco3)n2)cc1,inactive,–
COc1ccc(-c2nn3c(-c4ccc(OC)cc4)nnc3c3ccccc23)cc1,inactive,–
O=C(O)C#Cc1cccc2ccccc12,inactive,–
Cc1nn2c3ccccc3nc2n(C)c1=O,inactive,–
COc1cccc(C2c3[nH]c4ccccc4c3CCN2Cc2cccc(C)n2)c1 (stereo unspecified),44.7 µM (active),–
CCOC(=O)[C@H]1[C@H]2COc3ccc(C)cc3[C@@H]2N2C(=O)CN(Cc3ccc(F)cc3)C(=O)[C@@]12C,–,9.53% [at 0.501 µM]
COC(=O)C1=C(c2ccccc2)c2ccccc2S(=O)(=O)N1CC(=O)Nc1ccccc1C(F)(F)F,inactive,–
Cc1ccc(CNC(=O)CCNS(=O)(=O)c2ccc3c(c2)oc(=O)n3C)cc1,inactive,–
O=C(Nc1ccccc1)N1CCN(Cc2ccccc2)CC1,2 µM (active),–
CN(Cc1ccccc1)S(=O)(=O)c1ccc(F)c(C(=O)Nc2cccc(Cl)c2Cl)c1,inactive,–
Cc1ccc(Cn2ccc(NC(=O)c3cc(C(C)C)on3)n2)cc1,inactive,–
CC(=O)NC(=S)NNC(=O)c1ccc(Br)cc1,8.91 µM (active),–
Cc1ccccc1C(=O)NC(=S)NC1CC1,inactive,–
CCOc1ccccc1NC(=O)CCn1cnnn1,inactive,–
CC(Sc1nnc(-c2ccccc2F)n1C1CC1)C(N)=O (stereo unspecified),inactive,–
CN(C)c1ccc(/C=N\S(=O)(=O)c2ccccc2)cc1,inactive,–
